# Laboratory results: the supplement of paper PMC8773631
# Counter-ions that a name gives are not always drawn. ± gives the uncertainty stated by the source.
# System: NCC-MFS5-C1
# Assay: cell viability relative to DMSO control; higher = less growth inhibition
# Details: 10 µM; treatment time: 3 days
# Protocol: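 NCC-MFS5-C1 myxofibrosarcoma cells (1x10^4 per well, 384-well) were treated on day 2 with 10 µM of each drug. On day 5, viability was read by CCK-8 absorbance at 450 nm and normalised to the DMSO control (%), n = 2.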
row,Compound,cell viability [%]
1,Cc1c(N)nc(C(CC(N)=O)NCC(N)C(N)=O)nc1C(=O)NC(C(=O)NC(C)C(O)C(C)C(=O)NC(C(=O)NCCc1nc(-c2nc(C(=O)NCCC[S+](C)C)cs2)cs1)C(C)O)C(O[C@@H]1O[C@@H](CO)[C@@H](O)[C@H](O)[C@@H]1O[C@H]1O[C@H](CO)[C@@H](O)[C@H](OC(N)=O)[C@@H]1O)c1cnc[nH]1 (some centres not stated) [Bleomycin Sulfate],78.3 ± 12
2,Cn1c(CCCC(=O)O)nc2cc(N(CCCl)CCCl)ccc21 [Bendamustine HCl],66.3 ± 8.2
3,N.N.[Cl][Pt][Cl] [Cisplatin],79.1 ± 4.2
4,C/C=C(\C)C(=O)N[C@@H](c1ccccc1)[C@@H](O)C(=O)O[C@H]1C[C@@]2(O)[C@@H](OC(=O)c3ccccc3)[C@@H]3[C@]4(OC(C)=O)CO[C@@H]4C[C@H](O)[C@@]3(C)C(=O)[C@H](OC(C)=O)C(=C1C)C2(C)C [Cephalomannine],50.2 ± 8.7
5,O=P1(N(CCCl)CCCl)NCCCO1 (configuration not stated) [Cyclophosphamide Monohydrate],85.6 ± 2.8
6,O=C(O)CCCc1ccc(N(CCCl)CCCl)cc1 [Chloroambucil],99.4 ± 29
7,CC[C@@]1(O)C(=O)OCc2c1cc1n(c2=O)Cc2cc3ccccc3nc2-1 [Camptothecin],52.5 ± 6.1
8,CC(=O)OC12COC1CC(O)C1(C)C(=O)C(O)C3=C(C)C(O)CC(O)(C(OC(=O)c4ccccc4)C21)C3(C)C (configuration not stated) [10-Deacetylbaccatin-III],86.6 ± 0.96
9,NCCCNCCSP(=O)(O)O [Amifostine],103 ± 3
10,C=CCN1CC[C@]23c4c5ccc(O)c4O[C@H]2C(=O)CC[C@@]3(O)[C@H]1C5 [Naloxone HCl],72.1 ± 2.9
11,O=P1(NCCCl)OCCCN1CCCl (configuration not stated) [Ifosfamide],79.9 ± 6.8
12,C=C1C[C@@H]2[C@H](CC[C@]3(C)C(=O)CC[C@@H]23)[C@@]2(C)C=CC(=O)C=C12 [Exemestane],100 ± 4.3
